Experimental findings from PubChem BioAssay (Tox21) are described below.

Records with an inconclusive call do not appear. Activity calls are given as the source filed them. The call rests on the fitted dose curve; in most records, active means well fitted cell-killing curve with a large enough effect in the repeat runs; inconclusive means weak or mixed curves, or effect the other way; inactive means flat fitted curve, though single readings scatter.
On the % scale 0 is the no-effect control and ±100 the full control effect; potency means the concentration at half of the fitted maximal effect.

A short description of the assay: qHTS assay to identify small molecule antagonists of the estrogen receptor alpha (ER-alpha) signaling pathway using the BG1 cell line in the presence of 0.1 nM 17-beta-estradiol - cell viability counter screen (AID 1259241). Further: nearly all actives have a fitted effect of over 40% in size. The following applies: VM7Luc4E2 (BG1) viability, CellTiter-Fluor protease, 22 h, 0.1 nM estradiol agonist added; series mostly up to 92.4 µM; activity change, negative = cytotoxicity: at the top concentration. From the text:
National Center for Advancing Translational Sciences [NCATS]
NIH Chemical Genomics Center [NCGC]
U.S. Environmental Protection Agency [EPA]
National Institutes of Environmental Health Sciences [NIEHS]
National Toxicology Program [NTP]
U.S. Food and Drug Administration [FDA]
Estrogen receptor (ER), a member of the nuclear hormone receptor plays an important role in development, metabolic homeostasis and reproduction. Two subtypes of ER, ER-alpha and ER-beta, have similar expression patterns with some uniqueness in both types. Endocrine disrupting chemicals (EDCs) and their interactions with steroid hormone receptors like ER causes disruption of normal endocrine function. Therefore, it is important to understand the effect of environmental chemicals in ER signaling pathway. For identifying ER antagonists, VM7Luc4E2 cell line was used to screen against Tox21 compound libraries.
VM7Luc4E2 cell line (provided by Denison MS, University of California) endogenously express full-length ER-alpha and is stably transfected with a plasmid containing four estrogen responsive elements (ERE) upstream of a luciferase reporter gene. The current screening for identification of ER-alpha inhibitors against Tox21 compound libraries used lower concentration (0.1 nM) of 17beta-Estradiol as a stimulator. The cytotoxicity of the Tox21 compound libraries against VM7Luc4E2 cell line was tested by measuring live-cell protease activity using CellTiter-Fluor assay in the same wells.
Tox21 Assay Protocol Summary:
VM7Luc4E2 cells were cultured in phenol red free assay medium containing 10% charcoal stripped FBS for 5 days prior to the assay. The cells were dispensed at 4,000 cells/well in 4 uL of assay medium into white wall/solid-bottom 1536-well plates (Corning Life Sciences, Corning, NY) using a Multidrop Combi (ThermoFisher Scientific, Waltham, MA) dispenser. After the assay plates were incubated at 37C and 5% CO2 for 24 hr, 23 nL of compounds dissolved in DMSO, positive controls or DMSO only was transferred to the assay plates by a Pintool station (Kalypsys, San Diego, CA). The transfer of compounds was followed by the addition of 1 uL of 0.1 nM (final concentration) agonist (17beta-Estradiol)/assay medium using a Flying Reagent Dispenser (FRD, Aurora Discovery, San Diego, CA). The plates were incubated at 37C and 5% CO2 for 22 hr. For cytotoxicity assay, 1 uL of CellTiter-Fluor reagent (Promega Corporation, Madison, WI) was added to each well using the FRD and after 30 min incubation at 37C and 5% CO2, The fluorescence intensity was measured using ViewLux plate reader (PerkinElmer, Shelton, CT).
`Cc1ccc2nc(-c3ccc(N)cc3)sc2c1S(=O)(=O)O`: the “activity change, negative = cytotoxicity” value is 4.68% [at 42.5 µM] (inactive). Take `CC(C)=CCC[C@H](C)CC=O`: the “activity change, negative = cytotoxicity” value is -0.237% (inactive).

For the molecule `CCCCCCCCc1ccc(Nc2ccc(CCCCCCCC)cc2)cc1`, the “activity change, negative = cytotoxicity” value is -2.37% [at 42.5 µM] (inactive).

Consider `CCc1cccc(C)c1N(C(=O)CS(=O)(=O)O)C(C)COC` (stereo not given), for which the “activity change, negative = cytotoxicity” value was -10.4% (inactive). The same measure, in the same setting: the figure for `CCC(C)(C)c1ccc(CC(C)CN2C[C@@H](C)O[C@@H](C)C2)cc1` (stereo not given in full) is -0.434% [at 42.5 µM] (inactive); for `Cn1c(=O)[nH]c2ncn(C)c2c1=O` it is 3.45% (inactive).

On to `O=C1C=CC(=O)N1c1cccc(N2C(=O)C=CC2=O)c1`, for which the Potency is 68.6 µM (active). Regarding `CN(C[C@@H](CC[N+]12CCC(C3CCCCC3)(CC1)CC2)c1ccc(Cl)c(Cl)c1)C(=O)c1cc(C(F)(F)F)cc(C(F)(F)F)c1`, the Potency is 54.5 µM (active). Consider `C[C@H]1O[C@@H](O[C@H]2CC[C@@]3(C)[C@H](CC[C@@H]4[C@@H]3C[C@@H](O)[C@]3(C)[C@@H](C5=CC(=O)OC5)CC[C@]43O)C2)C[C@H](O)[C@@H]1O[C@H]1C[C@H](O)[C@H](O[C@H]2C[C@H](O)[C@H](O[C@@H]3O[C@H](CO)[C@@H](O)[C@H](O)[C@H]3O)[C@@H](C)O2)[C@@H](C)O1`, for which the “activity change, negative = cytotoxicity” value was -18.4% [at 42.5 µM] (inactive). For `C=C1CC[C@H]2O[C@]2(C)CC[C@@H]2[C@@H]1CC2(C)C`, the “activity change, negative = cytotoxicity” value was 1.15% (inactive).

Turning to `NC(=O)C1CO1` (stereo not given), the “activity change, negative = cytotoxicity” value is -3.53% (inactive).

As for `Cc1ccc(S(=O)(=O)C(I)I)cc1`, the Potency is 77 µM (active). Take `CCNc1nc(NC(C)(C)C)nc(OC)n1`: the “activity change, negative = cytotoxicity” value is 1.91% (inactive). Consider `O[Si](c1ccccc1)(c1ccccc1)c1ccccc1`, for which the “activity change, negative = cytotoxicity” value was 4.76% (inactive).

As for `CCn1c2ccccc2c2ccccc21`, the “activity change, negative = cytotoxicity” value is -3.29% (inactive). Consider `COc1cccc(-c2ccc(/C=C\CN3CCCCCC3)cc2Cl)c1`, for which the “activity change, negative = cytotoxicity” value is -21.4% (inactive). Still for that read-out and setting: as for `CCCOC(=O)c1ccc(O)cc1`, the figure is 2.89% (inactive); as for `CCOC(=O)[C@H](O)[C@@H](O)C(=O)OCC`, 8.61% (inactive); as for `CCN(CC)c1ccc(C=O)cc1`, 1.11% (inactive).

Consider `C=CC(C)(C)O`, for which the “activity change, negative = cytotoxicity” value is -4.97% (inactive).

Consider `CC(Cc1ccc(O)c(O)c1)C(C)Cc1ccc(O)c(O)c1` (stereo not given), for which the “activity change, negative = cytotoxicity” value was -0.0059% (inactive). The same measure, in the same setting: as for `CC1(C)[C@H](C(=O)OCc2cccc(Oc3ccccc3)c2)[C@@H]1C=C(Cl)Cl`, the figure is -2.88% (inactive); as for `CCCCCCCCCCCC(=O)Cl`, 2.81% (inactive). On to `CC(C)(C)C1=CC(=O)C(C(C)(C)C)=CC1=O`, for which the “activity change, negative = cytotoxicity” value was 11.6% [at 42.5 µM] (inactive). The same measure, in the same setting: as for `Cc1ccc(C2OC[C@@H]3OC(c4ccc(C)cc4)O[C@H]([C@H](O)CO)[C@@H]3O2)cc1` (stereo not given in full), the figure is -3.58% (inactive).

On to `COc1cc([C@@H]2c3cc4c(cc3[C@@H](O[C@@H]3O[C@@H]5CO[C@@H](C)O[C@H]5[C@H](O)[C@H]3O)[C@H]3COC(=O)[C@H]23)OCO4)cc(OC)c1O`, for which the “activity change, negative = cytotoxicity” value was -8.44% (inactive). For the molecule `Clc1ccc2c(Cl)ccnc2c1`, the “activity change, negative = cytotoxicity” value is 3.89% (inactive). Still for that read-out and setting: the figure for `CC(C)c1ccc2sc3ccccc3c(=O)c2c1` is 7.78% (inactive).

Regarding `Oc1cccc2c(O)cccc12`, the Potency was 68.6 µM (active).

Consider `Nc1ccc2c(S(=O)(=O)O)cccc2c1S(=O)(=O)O`, for which the “activity change, negative = cytotoxicity” value is 11.9% [at 42.5 µM] (inactive). For `C=C(C)C1CCC(C)CC1O` (stereo not given), the “activity change, negative = cytotoxicity” value was -3.97% (inactive).

Consider `Nc1ccc(Cl)c([N+](=O)[O-])c1`, for which the “activity change, negative = cytotoxicity” value was -4.4% (inactive). On the same count and under the same terms, the figure for `CC(C)(C)c1cc(CCC(=O)OCCSCCOC(=O)CCc2cc(C(C)(C)C)c(O)c(C(C)(C)C)c2)cc(C(C)(C)C)c1O` is -5.01% [at 42.5 µM] (inactive); for `O=C1OC(O)C(C(Cl)Cl)=C1Cl` (stereo not given) it is -1.65% (inactive). Turning to `CN(C/C=C/c1ccccc1)Cc1cccc2ccccc12`, the “activity change, negative = cytotoxicity” value is -12.4% [at 42.5 µM] (inactive).

For the molecule `[Cl][Dy]([Cl])[Cl]`, the “activity change, negative = cytotoxicity” value is 2.36% (inactive). Same read-out and setting: the figure for `CC(O)(c1ccc(Cl)cc1)c1ccc(Cl)cc1` is 0.0372% (inactive); for `Nc1c(Br)cc([N+](=O)[O-])cc1Br` it is -6.74% (inactive). Turning to `C=Cc1ccncc1`, the “activity change, negative = cytotoxicity” value is -0.928% (inactive).

Consider `COCCC(=O)OC`, for which the “activity change, negative = cytotoxicity” value is -20.9% (inactive).
